What all share (assay): PBM binding z-score (relative to random genomic background probes); higher = stronger binding; sequences stand for … in GC…GCGATTGACAGCGTAGAATGAAGG
Experiment [1] deals with FXR:RXRa (NR concentration 270 nM, RXRa partner concentration 90 nM). The method, boiled down: (§1)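 Ligand-free nuclear receptor dimers were applied to custom Agilent 4×180K protein-binding microarrays whose double-stranded probes carried direct-repeat seeds, single-nucleotide variants, half-site ablations and random human genomic background sequences in 34-nt variable regions. Incubation lasted 1 h. Binding z-scores were computed against the random background probes from regression-normalized fluorescence.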

Experiment [2] has as its system LXRa:RXRa (NR concentration 270 nM, RXRa partner concentration 90 nM). The method, boiled down: as §1
Experiment [3] concerns LXRa homodimer (NR concentration 270 nM). The method, boiled down: as §1
In experiment [4] the test system is LXRb:RXRa (NR concentration 270 nM, RXRa partner concentration 90 nM). The method, boiled down: as §1
Experiment [5] deals with LXRb homodimer (NR concentration 270 nM). An outline of the steps: as §1
Experiment [6] concerns PPARa:RXRa (NR concentration 270 nM, RXRa partner concentration 90 nM). An outline of the steps:
as §1

For experiment [7], the system named is PPARg:RXRa (NR concentration 180 nM, RXRa partner concentration 90 nM). An outline of the steps: as §1
For experiment [8], the system named is PPARg:RXRa 270nM:90nM, anti-RXR (NR concentration 270 nM, RXRa partner concentration 90 nM). The method, boiled down:
as §1

For experiment [9], the system named is PPARg:RXRa 30nM:10nM, anti-RXR (NR concentration 30 nM, RXRa partner concentration 10 nM). The method, boiled down:
as §1

For experiment [10], the system named is PPARg:RXRa 90nM:30nM, anti-RXR (NR concentration 90 nM, RXRa partner concentration 30 nM). An outline of the steps: as §1

In the case of CCTAGTCGGTCAGGAGGTCACACACCGGATATGA, the PBM binding z-score was found to be 3.96 in [1]; 4 in [2]; 2.81 in [3]; 3.49 in experiment [4]; 0.605 in experiment [5]; 4.55 in experiment [6]. In addition, the PBM binding z-score in experiment [7] came to 4.89; in [8] it was 5.09; in [9], 3.26; in [10] it was 4.26.

As for CCTTACGGATCAAGGTTATAGCACGGGTGGTACG, the PBM binding z-score is 0.336 in experiment [1]; 0.57 in experiment [2]; 0.38 in experiment [3]; 0.5 in experiment [4]; 0.21 in experiment [5]; 0.917 in experiment [6]. The PBM binding z-score was 0.684 in experiment [7], 0.188 in experiment [8], -0.114 in [9] and 0.0556 in experiment [10].

For the sequence TCATATAGGTATACAGGTGAAAGTCCGTAAGTTA, the PBM binding z-score was determined as 1.01 in experiment [1]; 1.13 in experiment [2]; 0.26 in experiment [3]; 1.2 in experiment [4]; 0.257 in [5]; 1.9 in [6]. Besides, the PBM binding z-score in experiment [7] stood at 2.4; in experiment [8] it was 3.24; in [9] it was 3.8; in experiment [10], 3.58.

As for ATCTCTAGGTAAAGTTCAGTGAGAGATCGATAGA, the PBM binding z-score in [1] is 1.25; in experiment [2] it was 1.82; in experiment [3] it was 1.42; in experiment [4], 0.981; in experiment [5], 0.57; in [6] it was 2.42. For the same sequence, the PBM binding z-score came out at 3.37 in experiment [7], 3.95 in experiment [8], 2.06 in experiment [9] and 3.46 in experiment [10].

Take ACAGACAGGTGATGAAGGTCACTCAGGCTATCAT: the PBM binding z-score in [1] came to 1.77; in experiment [2], 2.17; in experiment [3], 0.813; in experiment [4] it was 1.96; in experiment [5] it was 0.00655; in experiment [6], 2.75. In addition, the PBM binding z-score turned out to be 1.62 in experiment [7], 1.8 in experiment [8], 0.565 in [9] and 1.21 in experiment [10].

Regarding ACAGACAGGTGGTGAAGGTAACTCAGGCTATCAT, the PBM binding z-score in [1] is -0.0169; in [2], -0.306; in [3], -0.324; in [4], -0.0742; in experiment [5], -0.476; in experiment [6], -0.288. The PBM binding z-score in experiment [7] was 0.473; in experiment [8], -0.194; in experiment [9] it was -0.095; in [10], -0.321.

ATCTCTAGGTAAAGATAGTTCAGTGAATGCAAAT: the PBM binding z-score in [1] was found to be 0.206; in experiment [2], 4.16; in [3], 0.484; in experiment [4], 0.65; in [5] it was 0.725; in [6], 0.625. Besides, the PBM binding z-score in experiment [7] amounted to 0.646; in experiment [8], 0.562; in [9], 1.03; in experiment [10], 0.949.

AGATGTAGGTTACATCCGGGTCATTCAGGCTATG: the PBM binding z-score in experiment [1] is 2.09; in experiment [2] it was 4.32; in [3], 0.937; in [4], 2.54; in [5], 0.043; in [6], 4.14. Moreover, the PBM binding z-score in experiment [7] was found to be 5.05; in experiment [8] it was 4.32; in experiment [9], 1.77; in experiment [10] it was 3.53.

In the case of TCTATTAGTTGGAGGGCAACCGACGAGTCCGTTT, the PBM binding z-score in experiment [1] came to 0.6; in experiment [2], 1.06; in [3], 0.645; in [4], 0.855; in experiment [5], 0.753; in [6], 0.93. Besides, the PBM binding z-score is -0.158 in experiment [7], 1.88 in experiment [8], 3.25 in [9] and 2.33 in experiment [10].

Turning to ATAATGAGGTTAAGATCAGGGAAACAGAATACAT, the PBM binding z-score in experiment [1] turned out to be 2.39; in [2] it was 2.59; in experiment [3], 0.379; in experiment [4] it was 2.15; in [5] it was 0.727; in experiment [6], 3.79. For the same sequence, the PBM binding z-score in experiment [7] is 3.01; in experiment [8] it was 2.48; in experiment [9] it was 1.48; in [10], 2.19.

For AACGAAAGGTCGAGGTGAGTATAGAGAAAGGGAA, the PBM binding z-score in experiment [1] is 4.3; in [2], 3.7; in experiment [3], -0.0292; in experiment [4], 2.86; in [5] it was 0.0857; in experiment [6], 4.71. Moreover, the PBM binding z-score in experiment [7] came out at 3.34; in experiment [8], 3.82; in [9], 1.16; in experiment [10] it was 2.59.

Values taken from the supplement of paper PMC6555819.
